# Assay outcomes: PubChem, several laboratories
# AddAB inh: growth inhibition of E. coli expressing H. pylori AddAB, primary screen, AddAB inhibitor project, absorbance | inhibition, % at 11.9 µM | hit rate 0.29% among 330,000; in the data active = inhibition above about 12%
# phage Ecoli inh: growth loss of phage-infected E. coli, primary screen, RecBCD inhibitor project, absorbance, with phage, HTS; inhibition, % at 11.9 µM; hit rate 0.26% among 360,000; AID 651602, 2012; in the data active = inhibition above about 11%
# E coli growth-1: E. coli growth inhibition, primary screen, OD600. Escherichia coli growth, 23 h; hits give low values. OD600 absorbance (no concentration beside the values). hit rate 0.21% among 330,000. AID 1053175, 2014;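 active = OD600 absorbance below the run mean of sample wells minus 3.6 SD, in any replicate, cut at about 0.56 in these data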
# Calb FLC: C. albicans growth inhibition with fluconazole, primary screen, CaCi-2 strain, Alamar Blue fluorescence; C. albicans CaCi-2 (fluconazole-resistant clinical isolate) + fluconazole, 48 h; growth inhibition, % (concentration not given with the values); hit rate 0.57% among 300,000; AID 1979, 2009;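 active = growth inhibition above about 58% in most replicates, limit read from the data, passing the limit was not always enough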;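 also: all wells also contain fluconazole at 8 µg/ml as a sub-toxic cotreatment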
# E coli growth-2: E. coli V3065 growth inhibition, primary screen, counter-screen for AddAB inhibitor project, absorbance, OD600. 18 h. inhibition, % at 11.9 µM. hit rate 0.27% among 330,000. AID 449728, 2010;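 active = inhibition above the campaign's mean inhibition across all tested compounds plus 3 SD, cut at about 9.9% in these data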;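 also: uninfected addAB+ strain grown without phage in ampicillin broth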
# Tat transport: E. coli Tat export inhibitors, primary screen, MC4100, TorA-mCherry reporter, fluorescence, single point; inhibition, % at 10 µM; AID 488895, 2010; hit rate 0.036% among 340,000;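 active = mean replicate inhibition at least 50% and at least half of replicates individually reaching 50%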;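 also: exported cargo escapes ClpAP degradation while cytoplasmic cargo is degraded and loses fluorescence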
# RecBCD conf: growth loss of phage-infected RecBCD+ E. coli, confirmation, RecBCD inhibitor project, absorbance, E. coli V66, T4 gene 2 phage; inhibition, % at 11.9 µM; hit rate 45% among 890; E. coli V66 + T4 2- phage, growth OD; shares compounds with phage Ecoli inh;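 active = mean inhibition over triplicates exceeding the hit threshold derived in the original primary screen, cut at about 11% in these data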
# Ecoli viability: E. coli viability inhibition, counter-screen for RecBCD inhibitor project, absorbance, high throughput. AID 651983, 2013. hit rate 29% among 890. inhibition, % at 11.9 µM. absorbance (OD) growth. shares compounds with phage Ecoli inh; in the data active = inhibition above about 20%;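 also: E. coli strain V66 grown with compound alone and no phage infection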
# AddAB phage OD: growth loss of phage-infected AddAB-carrying E. coli, confirmation, counter-screen for RecBCD inhibitor project, absorbance, E. coli V3065, T4 phage | AID 651984, 2013 | hit rate 45% among 890 | inhibition, % at 11.9 µM | shares compounds with phage Ecoli inh | E. coli expressing H. pylori AddAB + T4 phage, OD growth; gene 2 mutant T4, recBCD-deleted host;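 active = mean inhibition above the solvent-only control wells' mean plus 3 SD, cut at about 22% in these data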;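 also: higher means less bacterial growth from phage killing when AddAB is blocked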
# A number is an active result; n = inactive; x = not tested or not shown. A selection: hits, their analogues and other compounds. The true share with any hit is near 0.9%.
SMILES,AddAB inh,phage Ecoli inh,E coli growth-1,Calb FLC,E coli growth-2,Tat transport,RecBCD conf,Ecoli viability,AddAB phage OD
CN(C)C1C(=O)C(C(N)=O)=C(O)C2(O)C(=O)C3=C(O)c4c(O)cccc4C(C)(O)C3C(O)C12 (stereo unspecified),n,98.9,0.064,x,n,138.0,101.5,104.1,102.4
O=[N+]([O-])c1ccc(N(CCO)CCO)c2c1no[n+]2[O-],x,93.2,x,x,x,x,84.5,91.5,100.2
CCOC(=O)[C@]12Cc3cc(Cl)ccc3[C@H]1N(C1CCCCC1)C(=O)c1cc(OC)ccc12,x,11.2,x,x,x,x,n,n,n
COC(=O)c1c2[n+](cc3cc(OC)c(OC)cc13)CCc1cc(OC)c(OC)cc1-2,n,15.5,n,n,n,n,n,n,n
COc1ccc2c(c1O)-c1c(OC)c(OC)cc3c1C(C2)N(C)CC3 (stereo unspecified),x,x,n,x,x,x,x,x,x
Oc1c(Cl)cccc1Cc1cc(Cl)cc(Cl)c1O,x,14.5,0.383,x,x,n,n,n,n
CCN(CC)S(=O)(=O)c1ccc(N=Cc2c(O)n(-c3ccccc3)c(=O)[nH]c2=O)cc1,n,n,n,n,n,n,x,x,x
COc1ccc(CC2=NCCc3cc(OC)c(OC)cc32)cc1OC,x,n,x,x,x,x,x,x,x
COC(=O)C1=C(c2ccccc2OCc2ccccc2)CC2CCC1N2C(=O)NCCOc1ccccc1 (stereo unspecified),x,x,n,x,x,x,x,x,x
O=c1[nH]c(=O)n(-c2ccc(Cl)cc2)c(O)c1C=Nc1ccc(S(=O)(=O)Nc2nccs2)cc1,n,11.9,x,n,n,n,n,n,25.0
COC(=O)C1=C(c2ccc(F)cc2OCc2ccccc2)CC2CCC1N2C(=O)NCc1ccc(C)cc1 (stereo unspecified),x,x,n,x,x,x,x,x,x
CC(N)C(=O)NC1C2C(=C(O)CC(O)C2O)C(=O)OC1(C)C(Cl)Cl (stereo unspecified),x,98.7,x,x,x,82.3,104.2,106.1,97.0
COC(=O)C1=C(c2ccc(OC)c(OC)c2)CC2CCC1N2C(=O)N1CCC(O)CC1 (stereo unspecified),x,x,n,x,x,x,x,x,x
COC(=O)C1=C(c2cccc(OC)c2OC)CC2CCC1N2C(=O)N1CCCC1 (stereo unspecified),x,x,n,x,x,x,x,x,x
COC(=O)C1=C(c2cccc(OCc3ccccc3)c2)CC2CCC1N2C(=O)NNCc1ccccc1 (stereo unspecified),x,x,n,x,x,x,x,x,x
COC(=O)C1=C(c2ccccc2)CC2CCC1N2C(=O)NCCS(C)=O (stereo unspecified),x,x,n,x,x,x,x,x,x
CCN1/C(=C/C=C/C2=[N+](CC)c3ccccc3C2(C)C)C(C)(C)c2ccccc21,x,25.4,x,x,x,x,17.9,21.0,43.4
